From PubChem
Compounds with a hit are over-represented: about 4.6% of the library has one in this group of screens.
TRHR PAM: allosterically enhances the human TRH receptor; P34981; TRHR cells, fluo-8 calcium fluorescence, EC20 TRH enhancement; enhancement, % at 2 µM; 360,000 tested, 0.66% active; in the data active = enhancement above about 30%
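TRHR-expressing cells loaded with fluo-8 calcium dye were read kinetically (ex 480/em 530) during compound addition, then stimulated with an EC20 of TRH (10 nM final). Enhancement of the Gq-mediated intracellular calcium response was scored.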
D1 ag: activates the human D1 dopamine receptor | P21728 | HEK293 T-REx D1 cells, calcium flux, agonist mode | activation, % at 2 µM | 360,000 tested, 1% active | AID 504660
Target sequence (P21728 whole entry, looked up): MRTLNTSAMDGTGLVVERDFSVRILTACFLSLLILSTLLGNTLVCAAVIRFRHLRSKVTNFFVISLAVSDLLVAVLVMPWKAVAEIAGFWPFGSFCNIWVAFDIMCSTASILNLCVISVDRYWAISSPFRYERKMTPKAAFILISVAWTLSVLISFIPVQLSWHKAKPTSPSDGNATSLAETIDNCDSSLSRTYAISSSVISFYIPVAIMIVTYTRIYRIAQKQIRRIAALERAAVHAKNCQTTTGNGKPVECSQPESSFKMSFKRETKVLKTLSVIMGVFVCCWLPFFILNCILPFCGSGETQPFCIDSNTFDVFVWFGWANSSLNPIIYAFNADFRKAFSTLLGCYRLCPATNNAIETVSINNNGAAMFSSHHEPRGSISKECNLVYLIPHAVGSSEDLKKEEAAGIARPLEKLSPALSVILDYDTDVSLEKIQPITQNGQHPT
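Inducible HEK293 T-REx D1 cells, force-coupled to calcium signalling, were plated at 4000 cells/well with tetracycline and held overnight at 30 C. After no-wash calcium dye loading, compound-evoked calcium rise over 180 s flagged agonists.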
D1 antag: blocks dopamine activation of the human D1 receptor. P21728. HEK293 TREx D1 cells, calcium flux, dopamine EC80; hits give low values. activity change, negative = inhibition, % at 10 µM. 360,000 tested, 3.2% active. AID 504652; in the data active = activity change below about -30%
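Antagonism measured as reduced calcium response to an EC80 dopamine addition following 180 s compound pre-read; cells were inducible HEK293 Trex D1 plated overnight at 30 C, read kinetically at 1 cycle/sec.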
D1 potentiator: potentiators of human D1 dopamine receptor | 360,000 tested, 0.036% active | potentiation, % at 10 µM | AID 504651 | HEK293 TREx D1 cells, calcium flux, dopamine EC20 potentiation; in the data active = potentiation above about 30%
TRHR ag: activates the human TRH receptor. 360,000 tested, 0.18% active. TRHR cells, calcium flux fluo-8, FDSS agonist mode. activation, % at 2 µM. AID 493084
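TRHR-expressing cells loaded with fluo-8 calcium dye; 23 nL library compound pin-transferred, kinetic FDSS fluorescence (Ex 480/Em 530) recorded about 180 s for agonist-induced calcium release, before a 10 nM TRH EC20 addition for potentiator mode.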
Of the large screens only hits and unclear results are named; the others gave an inactive call; ! = a repeat was not active. Rule as the data show it, unless noted: active = activation above about 30%; inactive = the rest.

CCOc1ccc(S(=O)(=O)N2CCN(c3c(C)cccc3C)CC2)c2ccccc12	none
COc1cccc(C2C(C(=O)Nc3ccccc3)=C(C)Nc3nc(-c4ccccc4)nn32)c1 (stereo unspecified)	none
O=c1[nH]c(SCc2c(F)cccc2Cl)nc2c1CCCC2	none
COc1ccccc1N1CCN(CCCCCCOc2ccc(F)cc2)CC1	D1 antag -44.9
Cn1c2ccsc2c2cnn(Cc3ccccc3F)c(=O)c21	none
O=C(Cc1ccccc1)Nn1c(O)c(/C=C2\C=Nc3ccccc32)sc1=S	D1 ag 99.4
COc1ccc(/C=C/c2nc(C#N)c(NCCN(C)C)o2)cc1OC	D1 antag -30.4
Nc1ccc(NC(=O)NC2CCCCC2)cc1[N+](=O)[O-]	D1 antag -77
CCn1c(C(=O)NCc2ccccc2OC)cc2sccc21	none
CCCCN(CC)CCCNC(=O)c1cn(CC)c2ccc(S(=O)(=O)N3CCOCC3)cc2c1=O	none
Cc1cc(C)cc(N/C(N)=N/c2nc(C)cc(C)n2)c1	none
COc1ccccc1Nc1c2ccccc2nc2ccccc12	D1 antag -52.4
COc1cc(CNCCc2ccc(S(N)(=O)=O)cc2)ccc1OCC(=O)NC(C)(C)C	none
COCCN=C1N[C@@H](c2ccc(Br)cc2)C(C(=O)OC)=C(C)N1Cc1ccccc1	D1 ag 34!, D1 antag -34!
COc1ccccc1CNC(=O)c1cn(C)c2ccc(S(=O)(=O)N(C)C3CCCCC3)cc2c1=O	D1 antag -37
CC(=O)Nc1ccc(NC(=O)C2CC(=O)N(Cc3ccco3)C2)cc1 (stereo unspecified)	none
Cc1nc2nc(NCc3ccccc3Cl)[nH]n2c(=O)c1Cc1ccccc1	none
Cc1ccc(C)c(N2CCN(C(=O)c3cc4sccc4n3C)CC2)c1	none
CC1=CC(C)(C)N2C(=O)C(=Nc3ccc(O)cc3)c3cccc1c32	D1 antag -36.3
COC(=O)c1ccc(/C=C/C(=O)c2ccc(OC)cc2)cc1	D1 antag -38
CCn1nc(C(=O)NCC(c2cccs2)N2CCOCC2)c2ccccc2c1=O (stereo unspecified)	D1 antag -35
COc1ccc(N(CC(=O)Nc2cccc(C(C)=O)c2)S(=O)(=O)c2ccccc2)c(OC)c1	none
COc1ccc(SCCN2CC[C@@H](O)CCC2=O)cc1	D1 antag -57.8
CCCCc1ccc(NC(=S)NCc2ccc(OC)cc2)cc1	none
CCO[C@H]1OC(C(=O)NC2CC2)=C[C@@H](c2ccc(Br)cc2)[C@@H]1CCCO	D1 antag -59
O=C(CCC(=O)N1CCOc2ccc(Cl)cc21)NCCCN1CCN(c2ccccc2F)CC1	D1 antag -42
Cc1ccc(C(=O)NC2CCS(=O)(=O)C2)cc1S(=O)(=O)N1CCCC1 (stereo unspecified)	none
CN(C)c1nc2c(c(=O)[nH]c(=O)n2C)n1CCOc1ccccc1	none
COc1ccc(NC(=O)c2sc3nc[nH]c(=O)c3c2C)cc1Cl	none
Cc1cc(N/C(=N/S(=O)(=O)c2cc(F)ccc2F)c2ccccc2)n(-c2ccccc2)n1	D1 antag -36
CC(=Nc1ccc(Br)cc1)c1sc2ccccc2c1O	D1 ag 62
Cc1cccc(NC(=O)CCc2c(C)nc3c(c(C)nn3C(C)(C)C)c2C)c1C	none
Cc1ccc(S(=O)(=O)N/N=C/c2ccc(C(=O)O)cc2)cc1	none
CCN(CC)c1ccc2cc(/C(N)=N/NC(=O)c3cccs3)c(=O)oc2c1	D1 ag 30.4
O=C(NC(NC(=S)N1CCOCC1)C(Cl)(Cl)Cl)c1ccc(Cl)cc1 (stereo unspecified)	none
CS(=O)(=O)Nc1ccc(C2=NN(C(=O)c3ccccc3)C(c3cccs3)C2)cc1 (stereo unspecified)	D1 antag -34
CCCCc1ccc(S(=O)(=O)Nc2ccc(C)c(NS(C)(=O)=O)c2)cc1	D1 antag -35.1
Cc1nnc(SC(C)C(=O)Nc2ccc(S(=O)(=O)N3CCCCC3)cc2)s1 (stereo unspecified)	none
COc1ccc(-c2nc(C)c(CCNC(=O)c3ccc(F)c(F)c3)s2)cc1	none
Cc1noc(C)c1C(=O)Nc1nc(-c2cc(F)ccc2F)cs1	D1 antag -32.0
COc1cccc(CN2CCc3ccc(NC(=O)CCc4ccc(C)cc4)cc3C2)c1O	D1 antag -31
CCn1cc(S(=O)(=O)c2cccc(C)c2)c(=O)c2cc(F)c(N3CCCCC3C)cc21 (stereo unspecified)	none
Cc1ccc(N=C2SC(C(=O)O)CC(=O)N2C)cc1C (stereo unspecified)	TRHR PAM 34
CCCCOC(=O)c1cccc(NC(=O)c2cc3ccccc3o2)c1	D1 ag 30
O=C(O)c1ccc(S(=O)(=O)N[C@@H](Cc2ccc(O)cc2)C(=O)O)cc1	none
Clc1cccc(CSc2nncn3c2cc2sccc23)c1	none
Cc1ccc(-n2nc3c(=O)n(CC(=O)NC(C)C)nc(C)c3c2C)cc1	D1 antag -35
CCN(CC)C1=CC2=CC(=C(C#N)C#N)CCC2CC1 (stereo unspecified)	D1 ag 487.2, D1 antag -82.2
Clc1ccc(OCCOCCNCc2ccccc2)cc1Cl	D1 ag 46.8
COc1ccc(OC)c(NC(=O)Cn2cc(C(=O)c3ccc(Cl)cc3)c(=O)c3cc(OC)ccc32)c1	none
Cc1cccn2c(=O)c(C=Nc3ccc(Cl)cc3)c(NCCO)nc12	none
COc1c(O)ccc(/C=C(\C#N)c2nc3ccccc3[nH]2)c1[N+](=O)[O-]	none
CN(C)S(=O)(=O)c1ccc2c(c1)/C(=C/c1cc3c([nH]1)CCCC3)C(=O)N2	D1 ag 171.2, TRHR ag 68.8
Cc1ccc(-c2cc(C(=O)NCCc3ccccc3)c3ccccc3n2)cc1C	D1 antag -31
Cc1ccc(N(CC(=O)N2CCOCC2)S(=O)(=O)c2ccccc2)cc1	none
COc1ccc(NC2=C(C(C)=O)C(c3ccc(OC)c(OC)c3)C(C(C)=O)C(C)(O)C2)cc1 (stereo unspecified)	D1 antag -86
CC(=O)c1cccc(NC(=O)c2cc(C(C)C)on2)c1	D1 antag -36.1
O=C(Cc1nnc(CNC(=O)c2ccccc2)o1)Nc1cc(C(F)(F)F)ccc1Cl	none
C=CCn1c(SCCC)nc(O)cc1=O	D1 ag 128.2
O=C(/C=C/c1ccccc1)NCCSCc1ccc(Cl)cc1	none
CC(=O)Nc1ccc(S(=O)(=O)Nc2cccc3cccnc23)cc1	D1 antag -55
CCOc1ccc(NC(=O)C2CCN(S(=O)(=O)c3ccc4c(c3)CC(C)N4C(C)=O)CC2)cc1 (stereo unspecified)	none
Cc1nn(-c2ccccc2)c2sc(C(=O)Nc3ccc(Cl)cc3Cl)cc12	D1 antag -83
O=C(Nc1nc2n(n1)C(c1ccccc1)C=C(c1ccc(Cl)cc1)N2)c1ccco1 (stereo unspecified)	D1 ag 47
CCn1c(C(=O)N2CCC(C(=O)N3CCN(c4cc(C)ccc4C)CC3)CC2)cc2sccc21	D1 antag -35.8
Cc1ccc2oc(-c3ccc(Cl)cc3)c(O)c(=O)c2c1	D1 ag 70.5
COC(=O)c1ccccc1NC(=O)Cn1c(=O)n(Cc2ccc(C(=O)NCc3ccc4c(c3)OCO4)cc2)c(=O)c2ccccc21	none
